Laboratory results reported in PubChem BioAssay (NCATS).
Where “and” joins values, the source holds several entries; their conditions need not be identical. Equal values may be shown once. Results filed as inconclusive are left out. Entries that show only a call come without a potency. Calls of active or inactive are those of the source. The call rests on the fitted dose curve; in most records, active means well fitted curve in the direction sought with a large enough effect; inconclusive means small, poorly fitted or top-dose-only effect, or another doubt; inactive means no such curve, though single readings can be large; an effect the other way counts as inactive or inconclusive.

Legend:
[1] = qHTS of pediatric cancer cell lines to identify multiple opportunities for drug repurposing: Primary screen for NB-EBc1 cells (AID 1347095); further: potency means the concentration at half of the fitted maximal effect
Summary of the method: (§1)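 Cells plated at 500-1,000/well in growth medium, compounds added after 5 h. MIPE tested at 11 points (from 0.78 nM), NPC at 8 points (from 0.59 nM). CellTiter-Glo luminescence after 48 h; concentration-response curves from primary screen.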

[2] = qHTS of pediatric cancer cell lines to identify multiple opportunities for drug repurposing: Primary screen for Saos-2 cells (AID 1347097); further: nearly all actives have a fitted effect of over 40% in size; further: potency means the concentration at half of the fitted maximal effect
Summary of the method: as §1

[3] = qHTS of pediatric cancer cell lines to identify multiple opportunities for drug repurposing: Primary screen for SK-N-SH cells (AID 1347098); further: nearly all actives have a fitted effect of over 65% in size; further: potency means the concentration at half of the fitted maximal effect
Summary of the method: (§2)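 Cells (500-1,000/well) rested 5 h, then received compounds for 48 h; metabolically active cells were measured by CellTiter-Glo luminescence. Final concentrations spanned up to 46 µM (MIPE, 11-point) or 0.59 nM-46 µM (NPC, 8-point) in primary screens, 11-point in follow-ups.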

[4] = qHTS of pediatric cancer cell lines to identify multiple opportunities for drug repurposing: Primary screen for NB1643 cells (AID 1347099); further: nearly all actives have a fitted effect of over 50% in size; further: potency means the concentration at half of the fitted maximal effect
Summary of the method: as §1

[5] = qHTS of pediatric cancer cell lines to identify multiple opportunities for drug repurposing: Primary screen for LAN-5 cells (AID 1347100); further: potency means the concentration at half of the fitted maximal effect
Summary of the method: (§3)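 Cells (500-1,000/well) in growth media were settled 5 h at 37 degrees C, then given compounds for 48 h. Viability was read as CellTiter-Glo luminescence. Primary runs used MIPE at 11 points (0.78 nM-46 µM) and NPC at 8 points (0.59 nM-46 µM); follow-ups used 11 points.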

[6] = qHTS of pediatric cancer cell lines to identify multiple opportunities for drug repurposing: Primary screen for BT-12 cells (AID 1347101); further: nearly all actives have a fitted effect of over 25% in size; further: potency means the concentration at half of the fitted maximal effect
Summary of the method: as §2

[7] = qHTS of pediatric cancer cell lines to identify multiple opportunities for drug repurposing: Primary screen for Rh18 cells (AID 1347102); further: nearly all actives have a fitted effect of over 65% in size; further: potency means the concentration at half of the fitted maximal effect
Summary of the method: as §3

[8] = qHTS of pediatric cancer cell lines to identify multiple opportunities for drug repurposing: Primary screen for OHS-50 cells (AID 1347103); further: nearly all actives have a fitted effect of over 40% in size; further: potency means the concentration at half of the fitted maximal effect
Summary of the method: as §2

[9] = qHTS of pediatric cancer cell lines to identify multiple opportunities for drug repurposing: Primary screen for RD cells (AID 1347104); further: nearly all actives have a fitted effect of over 55% in size; further: potency means the concentration at half of the fitted maximal effect
Summary of the method: as §1

[10] = qHTS of pediatric cancer cell lines to identify multiple opportunities for drug repurposing: Primary screen for Rh41 cells (AID 1347108); further: nearly all actives have a fitted effect of over 70% in size; further: potency means the concentration at half of the fitted maximal effect
Summary of the method: as §1

[11] = qHTS of pediatric cancer cell lines to identify multiple opportunities for drug repurposing: Confirmatory screen for NB1643 cells (AID 1347109); further: nearly all actives have a fitted effect of over 45% in size; further: potency means the concentration at half of the fitted maximal effect
Summary of the method: as §3

[12] = qHTS of pediatric cancer cell lines to identify multiple opportunities for drug repurposing: Confirmatory screen for A673 cells (AID 1347110);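 further: cells exposed to compound for 48 h before the viability read; nearly all actives have a fitted effect of over 65% in size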; further: potency means the concentration at half of the fitted maximal effect
Summary of the method: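 A673 cells at 500-1,000 cells/well were dosed 5 h after plating, in dilution series up to 46 uM final; primary runs used 8 or 11 points and confirmatory runs used 11 points. Viability was read by CellTiter-Glo luminescence after 48 h, against DMSO and 2.3 uM bortezomib controls.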

[13] = qHTS of pediatric cancer cell lines to identify multiple opportunities for drug repurposing: Confirmatory screen for SK-N-MC cells (AID 1347111);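 further: cells exposed to compound for 48 h before the readout; nearly all actives have a fitted effect of over 70% in size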; further: potency means the concentration at half of the fitted maximal effect
Summary of the method: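 Metabolically active cells were quantified by ATP-dependent luminescence (CellTiter-Glo, 15 min at room temperature) following 48 h treatment. Cells had been plated at 500-1,000 per well and settled for 5 h beforehand.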

[14] = qHTS of pediatric cancer cell lines to identify multiple opportunities for drug repurposing: Confirmatory screen for BT-12 cells (AID 1347112); further: nearly all actives have a fitted effect of over 55% in size; further: potency means the concentration at half of the fitted maximal effect
Summary of the method: as §3

[15] = qHTS of pediatric cancer cell lines to identify multiple opportunities for drug repurposing: Primary screen for U-2 OS cells (AID 1347096); further: nearly all actives have a fitted effect of over 50% in size
Summary of the method: as §3

[16] = qHTS of pediatric cancer cell lines to identify multiple opportunities for drug repurposing: Primary screen for MG 63 (6-TG R) cells (AID 1347105); further: nearly all actives have a fitted effect of over 50% in size; further: potency means the concentration at half of the fitted maximal effect
Summary of the method: as §1

[17] = qHTS of pediatric cancer cell lines to identify multiple opportunities for drug repurposing: Primary screen for control Hh wild type fibroblast cells (AID 1347106);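 further: series mostly up to about 46 µM; a drop in luminescence marks cytotoxicity and a rise apparent proliferation; nearly all actives have a fitted effect of over 55% in size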
Summary of the method: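 Viability after 48 h compound treatment at 37C, 500-1,000 cells/well, read as ATP luminescence with CellTiter-Glo. Primary screens used 11-point (MIPE, 0.78 nM-46 µM) or 8-point (NPC, 0.59 nM-46 µM) final concentrations; follow-up screens used 11-point dilutions.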

[18] = qHTS of pediatric cancer cell lines to identify multiple opportunities for drug repurposing: Primary screen for Rh30 cells (AID 1347107); further: series mostly up to about 46 µM; nearly all actives have a fitted effect of over 75% in size
Summary of the method: as §3

CC[C@@]1(O)C(=O)OCc2c1cc1n(c2=O)Cc2cc3c(CN(C)C)c(O)ccc3nc2-1
Potency [1]: 47.3 nM (active) and 26.4 nM (active) | Potency [2]: 29.9 nM (active) and 235 nM (active) | Potency [3]: 344 nM (active) and 1.71 µM (active) | Potency [4]: 26.6 nM (active) and 296 nM (active) | Potency [5]: 47.3 nM (active) and 41.8 nM (active) | Potency [6]: 309 nM (active) and 1.37 µM (active) | Potency [7]: 473 nM (active) and 1.48 µM (active) | Potency [8]: 27.6 nM (active) and 109 nM (active) | Potency [9]: 2.66 µM (active) and 4.69 µM (active) | Potency [10]: 2.11 µM (active) and 2.64 µM (active) | Potency [11]: 0.329 µM (active) | Potency [12]: 0.131 µM (active) | Potency [13]: 0.0465 µM (active) | Potency [14]: 3.69 µM (active)

NC12CC3CC(CC(C3)C1)C2
Potency [1]: inactive | Potency [15]: inactive | Potency [2]: inactive | Potency [4]: inactive | Potency [5]: inactive | Potency [6]: inactive | Potency [7]: inactive | Potency [8]: inactive | Potency [9]: inactive | Potency [16]: inactive | Potency [17]: inactive | outcome [18]: inactive | Potency [10]: inactive | Potency [11]: inactive | Potency [12]: inactive | Potency [13]: inactive | Potency [14]: inactive

O=c1c(O)c(-c2ccc(O)c(O)c2)oc2cc(O)cc(O)c12
Potency [1]: 23.5 µM (active) | Potency [15]: inactive | Potency [3]: 24.1 µM (active) | Potency [9]: inactive | Potency [16]: inactive | Potency [17]: inactive | outcome [18]: inactive | Potency [10]: inactive

CN(Cc1cnc2nc(N)nc(N)c2n1)c1ccc(C(=O)N[C@@H](CCC(=O)O)C(=O)O)cc1
Potency [1]: 106 nM (active) and 187 nM (active) | Potency [15]: inactive | Potency [2]: inactive | Potency [3]: inactive | Potency [5]: 52.6 nM (active) | Potency [6]: 6.2 nM (active) | Potency [7]: inactive | Potency [8]: 9.8 nM (active) | Potency [9]: 0.0106 µM (active) | Potency [17]: inactive | outcome [18]: inactive | Potency [10]: inactive | Potency [12]: 0.0329 µM (active) | Potency [13]: 0.0369 µM (active)

C[C@@H]1CC(=O)NN=C1c1ccc(NN=C(C#N)C#N)cc1
Potency [15]: inactive | Potency [2]: 18.7 µM (active) | Potency [4]: 26.4 µM (active) | Potency [6]: 21.9 µM (active) and 27.6 µM (active) and 24.3 µM (active) | Potency [7]: inactive | Potency [8]: 21700 nM (active) | Potency [9]: 29.6 µM (active) | Potency [16]: 10.6 µM (active) | Potency [17]: inactive | outcome [18]: inactive

Cc1cnc(C(=O)NCCc2ccc(S(=O)(=O)NC(=O)NC3CCCCC3)cc2)cn1
Potency [1]: inactive | Potency [15]: inactive | Potency [2]: inactive | Potency [3]: inactive | Potency [4]: inactive | Potency [5]: inactive | Potency [6]: inactive | Potency [7]: inactive | Potency [8]: inactive | Potency [9]: inactive | Potency [17]: inactive | outcome [18]: inactive | Potency [10]: inactive

Clc1ccccc1C(c1ccccc1)(c1ccccc1)n1ccnc1
Potency [15]: inactive | Potency [2]: 26.6 µM (active) and 33.2 µM (active) | Potency [3]: inactive | Potency [5]: inactive | Potency [7]: inactive | Potency [9]: 18.7 µM (active) | Potency [16]: inactive | Potency [17]: inactive | outcome [18]: inactive
